# Screening data as filed in PubChem BioAssay.
# In the library only some 5.5% were active in any assay of this set; here they are far more common.
# Sfp inh: Sfp phosphopantetheinyl transferase inhibition; Potency, µM, for inactives: largest response in the series, negative = inhibition, usual class: inhibitors; AID 1490; Biochemical Sfp PPTase activity, qHTS; Q9F4F7; 310,000 compounds, 3.5% hits;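 also: the enzyme is Sfp with the accession as filed and its product quenches rhodamine fluorescence; potency is read from the fitted curve at half-maximal effect; 0% = enzyme reaction without inhibitor and -100% = no enzyme wells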
#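 Step 1, compound plus 15 nM Sfp-PPTase, 15 min, room temperature. Step 2, add rhodamine-CoA (5 uM) and BHQ-2-YbbR (12.5 uM). Step 3, read 525/598 nm fluorescence at 0 and 30 min.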
# ELG1 repair inh: inhibitors of ELG1-dependent DNA repair in HEK293T cells | HEK293T ELG1-luciferase reporter, luminescence, 16 h; DNA damage induced by 5-fluorouridine | Potency, µM (doses to about 46.1 µM), for inactives: top-dose activity change, negative = inhibition, usual class: inhibitors | 330,000 compounds, 2.3% hits | AID 504467; also: potency is read from the fitted curve at half-maximal effect; nearly all actives have a fitted effect of over 55% in size
#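 Quantitative HTS, concentration-response format. 2,000 cells/well co-treated with 5-fluorouridine and compound, 16 hr in 5% CO2 at 37 °C; ONE-Glo luminescence read after 30 min.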
# Coupling enz: inhibits coupling enzyme system, counter-screen for aldolase hits. coupling enzyme system counterscreen, AmpLite Red fluorescence. activity change, negative = inhibition, % at 58.2 µM, hits read low. 290,000 compounds, 0.67% hits; in the data active = activity change below about -30%
#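 Coupling enzymes only (glyceraldehyde-3-phosphate) + compound, at 57.5 uM final, 10 min RT; add substrate/coupling/AmpLite Red mix, 20 min RT; fluorescence ex 525/em 598 nm. Actives flag coupling-system interference.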
# Giardia kill: Giardia lamblia killing; activity change, % at 7.66 µM, hits read low; Giardia lamblia trophozoite viability; 340,000 compounds, 0.15% hits; in the data active = activity change below about -80%; inconclusive = between about -30% and that limit;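 also: parasites exposed to compound for two days anaerobically before the ATP read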
#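 Trophozoites 100 cells/well + cpd; 48 hrs, 37 deg C, anaerobic. ATPLite 1-Step added, 15-30 min RT, luminescence read (ATP-based viability).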
# An asterisk follows results filed as active; ? = inconclusive; · = no result shown. Unless noted, calls follow the shape of the dose curve; as a rule, active = well fitted curve in the direction sought with a large enough effect; inconclusive = small, poorly fitted or top-dose-only effect, or another doubt; inactive = no such curve, though single readings can be large; an effect the other way counts as inactive or inconclusive. Unless noted, % is scaled to controls: 0 for no effect and ±100 for the full control effect.
SMILES,Sfp inh,ELG1 repair inh,Coupling enz,Giardia kill
COc1cc2c(cc1OC)CN(CC(=O)Nc1ccc(C)c(C)c1)CC2,3.5%,?,-1.4,18.1
O=[N+]([O-])c1cccc(/C([O-])=C(/C(=S)Nc2cccc3ccccc23)[n+]2ccccc2)c1,35.5µM*,9.1%,-42.3*,-26.4
CC(Sc1nnc(Cc2cccs2)n1C1CC1)C(=O)NC1CCS(=O)(=O)C1 (stereo not given),·,3.0%,·,-8.4
Brc1ccc(CNCc2cccs2)cc1,4.3%,1.3%,-1.8,3.8
O=C(CSc1nnc(CNc2ccc(F)cc2)n1Cc1ccco1)NC1CC1,56.2µM*,1.5%,-21.3,0.5
COc1ccc(-c2ncncc2-c2ccc(Cl)cc2)c(O)c1,-1.7%,?,0.3,14.2
CCOC(=O)c1c(C)oc2c1c(C(c1ccncc1)N1CCOCC1)c(O)c1ccccc12 (stereo not given),?,?,-48.2*,0.0
NC(=O)/C(=C/c1ccco1)NC(=O)c1ccc(Br)o1,·,·,·,-9.3
c1ccc(-c2nnc(-c3ccccn3)s2)nc1,89.1µM*,?,-5.6,-25.6
CCOC(=O)c1[nH]c2ccc(C)cc2c1N,17.8µM*,?,0.0,-19.1
CN1c2ccccc2C(C)(C)C12C=Nc1c(ccc3ccccc13)O2 (stereo not given),-93.5%,?,-78.1*,11.0
Cc1ccc(/C=N/Nc2ccnc3cc(Cl)ccc23)c(C)c1,44.7µM*,18.4µM*,-3.2,-87.9*
Cc1ccc(S(=O)(=O)N2CCN(CC(=O)Nc3ccc(N4CCOCC4)cc3)CC2)cc1C,7.7%,-0.2%,4.5,3.6
Nc1nc2c(s1)CCc1ccccc1-2,79.4µM*,?,-5.3,6.7
O=C(OC1CCCCC1)c1ccc2c(c1)C1C=CCC1C(C(=O)O)N2 (stereo not given),-17.9%,?,0.7,·
CC(=O)c1cccc(NC(=O)c2ccc(CN3CCc4ccccc4C3)cc2)c1,9.9%,8.2µM*,-1.1,-13.0
CC(=O)NCCn1c(C)cc2ccccc21,11.5%,22.5%,-2.4,23.8
COc1ccc(-n2c(N)c(C#N)c3ccc([N+](=O)[O-])cc3c2=O)cc1,9.4%,?,-41.6*,0.4
CCN(C[C@H]1N[C@@](Cc2ccccc2)(C(=O)OC)[C@H]2C(=O)N(Cc3ccccc3)C(=O)[C@@H]12)C(=O)C1CCCCC1,·,-11.0%,·,18.4
CCNc1nc(C#N)nc(Nc2ccccc2)n1,·,·,·,-1.9
CCOC(=O)c1sc(NC(C)=O)nc1C,56.2µM*,1.4%,1.5,-1.4
CCOc1ccc(OCCC(=O)OCC(=O)Nc2ccc3c(c2)OCCO3)cc1,·,5.7%,·,1.7
O=C(c1ccco1)N1CCC2(CC1)CN(Cc1cc(C(F)(F)F)cc(C(F)(F)F)c1)C2,22.6%,·,2.1,·
COC(=O)c1c(NC(=O)CN2CCC3(O)CCCCC3C2c2cc(OC)ccc2OC)sc(C)c1C (stereo not given),-10.0%,9.2µM*,-0.9,-9.2
COc1ccc(N2C(=O)c3ccccc3C(C)(C)C2=O)cc1,17.0%,8.1%,1.0,-21.0
Cc1ccc(CSCc2nnc(SCC(=O)N3CCN(c4ccccc4)CC3)n2C)cc1,3.7%,23.1µM*,1.6,22.2
CCOC(=O)C1=C(O)/C(=C/c2ccccn2)SC1=Nc1ccc(Cl)cc1,31.6µM*,20.6µM*,-2.6,10.8
CS(=O)(=O)N1CCN(c2ccc([N+](=O)[O-])c3cccnc23)CC1,6.0%,?,-8.3,-82.0*
Cc1ccc(NC(=O)CCC(=O)N2CCN(S(=O)(=O)c3ccc(C)cc3)CC2)cc1,·,2.4%,·,-2.8
